Screening data deposited in PubChem by several laboratories.
An excerpt weighted towards active compounds, which were near 1.3% of everything screened.
E coli Lon inh – inhibitors of E. coli Lon protease. purified E. coli Lon protease, fluorescence polarization. P0A9M0. 0.42% of 360,000 active. inhibition, % at 7.94 µM. AID 602123; in the data active = inhibition above about 13%, passing the limit was not always enough
LANA DNA inh – KSHV C-LANA DNA binding inhibition; MBP-C-LANA/FAM-LBS DNA binding, fluorescence polarization; inhibition, % at 9 µM; 0.078% of 340,000 active; AID 504423;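 active = highest replicate inhibition at or above 60% at 9 µM, even if other replicates fall short; inactive = all replicates below 60% inhibition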
GLD-1 RNA inh – GLD-1-TGE RNA interaction inhibition (C. elegans); Q17339; purified GLD-1 + fluorescein TGE RNA, fluorescence polarization; inhibition, % at 5.96 µM; 0.44% of 320,000 active;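 active = percent inhibition above a per-plate cutoff, the plate mean of test compounds plus 3 SD, cut at about 30% in these data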
Target sequence (Q17339 whole entry, looked up): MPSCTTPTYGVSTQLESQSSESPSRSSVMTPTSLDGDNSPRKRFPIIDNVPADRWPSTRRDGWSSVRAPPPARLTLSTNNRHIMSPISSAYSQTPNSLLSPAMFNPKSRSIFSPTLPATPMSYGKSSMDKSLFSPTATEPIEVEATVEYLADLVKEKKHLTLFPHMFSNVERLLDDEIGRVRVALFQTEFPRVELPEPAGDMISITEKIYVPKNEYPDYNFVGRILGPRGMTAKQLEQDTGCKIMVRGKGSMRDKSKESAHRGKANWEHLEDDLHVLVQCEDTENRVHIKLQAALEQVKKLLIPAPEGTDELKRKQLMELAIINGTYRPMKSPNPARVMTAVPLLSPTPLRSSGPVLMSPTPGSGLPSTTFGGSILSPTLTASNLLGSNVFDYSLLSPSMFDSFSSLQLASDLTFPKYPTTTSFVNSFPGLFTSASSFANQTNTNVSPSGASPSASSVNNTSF
BCLXL inh – blocks human Bcl-xL binding to Bim BH3 peptide; GST-Bcl-xL / FITC-Bim BH3 peptide fluorescence polarization; Q07817; inhibition, % at 10.9 µM; 0.7% of 320,000 active;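 active = inhibition above the mean of all tested compounds plus 3 SD, cutoff set per campaign, cut at about 30% in these data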;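 note: inhibitors lower millipolarization by displacing the labeled peptide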
Target sequence (Q07817 whole entry, looked up): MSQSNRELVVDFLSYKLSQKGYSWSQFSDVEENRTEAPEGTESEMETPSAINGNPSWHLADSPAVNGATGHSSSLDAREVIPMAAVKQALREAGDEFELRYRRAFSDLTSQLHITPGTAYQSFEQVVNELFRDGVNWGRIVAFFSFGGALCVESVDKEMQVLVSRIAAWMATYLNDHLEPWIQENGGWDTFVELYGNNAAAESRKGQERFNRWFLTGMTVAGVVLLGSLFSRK
MCL1 BIM primary – disrupts human MCL1 binding to BIM-BH3 peptide. Q07820. GST-MCL1 / FITC-Bim-BH3 fluorescence polarization. inhibition, % at 10.9 µM. 0.68% of 320,000 active. AID 2057;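 active = inhibition above the mean inhibition of all tested compounds plus 3 SD, set per campaign, cut at about 40% in these data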;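 note: higher means more loss of mP so more displacement of Bim peptide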
Keap1-Nrf2 PPI – inhibitors of human Keap1-Nrf2 protein-protein interaction; Q14145; Keap1 Kelch-Nrf2 peptide fluorescence polarization, 1536-well; inhibition, % at 9.4 µM; 0.15% of 340,000 active; AID 504523; in the data active = inhibition above about 12%;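 note: human Keap1 Kelch domain with fluorescein labeled Nrf2 9mer peptide probe; higher means more block of Keap1 binding to Nrf2 peptide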
Bcl-xL conf – Bcl-xL (human) inhibition, MCL1 counter-screen confirmation; shares compounds with MCL1 BIM primary; GST-Bcl-xL / FITC-Bim BH3 peptide FP binding; inhibition, % at 10.9 µM; 54% of 1,700 active;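 active = inhibition above a cutoff equal to the mean inhibition of all tested compounds plus 3 SD, cut at about 30% in these data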
MCL1 inh confirm – confirmation of human MCL1 and BIM-BH3 interaction inhibitors; shares compounds with MCL1 BIM primary; inhibition, % at 10.9 µM; 61% of 1,700 active; GST-MCL1 / FITC-Bim-BH3 fluorescence polarization;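 active = inhibition above the average of all tested compounds plus 3 SD, cut at about 40% in these data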
Large screens that a line does not name were inactive (follow-up assays come after a bar, where shown).

Cn1c(N)c(C(=O)CSc2nnc(C3CC3)n2-c2ccccc2)c(=O)n(C)c1=O	MCL1 BIM primary 58 | Bcl-xL conf inactive | MCL1 inh confirm inactive
Cc1ccc(C2C3CSCC=C3C(C#N)=C(N)C2(C#N)C#N)cc1 (stereo unspecified)	none
CCCCN(C(=O)c1cccc(-n2cccc2)c1)c1c(N)n(CCC)c(=O)[nH]c1=O	MCL1 BIM primary 55.2 | Bcl-xL conf inactive | MCL1 inh confirm 51.1
O=C(O)c1cc(O)c2c(c1)C(=O)c1cccc(O)c1C2=O	GLD-1 RNA inh 89, BCLXL inh 114, MCL1 BIM primary 147 | Bcl-xL conf 118 | MCL1 inh confirm 144
COc1ccc2ccc3c(c2c1)N=C[C@]1(O3)N(C)c2ccccc2C1(C)C	BCLXL inh 40.1, MCL1 BIM primary 57.0 | Bcl-xL conf 38.8 | MCL1 inh confirm inactive
CC(C)CN(C(=O)COC(=O)c1cc2c(s1)CCC2)C1CCS(=O)(=O)C1 (stereo unspecified)	MCL1 BIM primary 42 | Bcl-xL conf inactive | MCL1 inh confirm inactive
CCN(Cc1cnn(C)c1)C(=O)c1ccc2nc(Cc3ccccc3F)oc2c1	none (no result: LANA DNA inh, GLD-1 RNA inh, BCLXL inh, MCL1 BIM primary, Keap1-Nrf2 PPI)
Cc1cc(C=O)c2c(c1)C=CC1(Oc3ccccc3C(=O)N1C)O2 (stereo unspecified)	GLD-1 RNA inh 109, BCLXL inh 58, MCL1 BIM primary 53 (no result: E coli Lon inh, LANA DNA inh, Keap1-Nrf2 PPI) | Bcl-xL conf inactive | MCL1 inh confirm inactive
CC(C)(C)[C@@H]1COC(=O)[C@H](Cc2ccc(F)cc2)C/C=C\C[C@@H](CC(=O)N(CCO)Cc2ccccc2)C(=O)N1	none (no result: BCLXL inh, MCL1 BIM primary)
O=C(O)C1Sc2[nH]c(=O)sc2C2c3ccc(O)cc3OC(=O)C12 (stereo unspecified)	GLD-1 RNA inh 73, BCLXL inh 67, MCL1 BIM primary 82 | Bcl-xL conf 46 | MCL1 inh confirm 49
CN1CCc2cccc3c2[C@@H]1Cc1ccc(O)c(O)c1-3	BCLXL inh 49, MCL1 BIM primary 71 | Bcl-xL conf inactive | MCL1 inh confirm inactive
CCCCC1=CC2=C(c3ccco3)C(=O)C(C)(OC(=O)c3ccc(OC)cc3)C(=O)C2=CN1c1ccccc1 (stereo unspecified)	GLD-1 RNA inh 44, BCLXL inh 49, MCL1 BIM primary 50 | Bcl-xL conf inactive | MCL1 inh confirm inactive
O=Cc1ccc(-c2ccccc2C(=O)O)o1	none
C[C@H](NC(=O)C1CCN(S(=O)(=O)c2ccccc2)CC1)C(=O)NCc1ccco1	none
CCN1CCN(c2nc3ccccc3nc2C(C#N)S(=O)(=O)c2ccc(C)cc2)CC1 (stereo unspecified)	none
CN(C)CCn1nnnc1SCC1=C(C(=O)O)N2C(=O)[C@@H](NC(=O)Cc3csc(N)n3)[C@H]2SC1	BCLXL inh 37, MCL1 BIM primary 51 | Bcl-xL conf inactive | MCL1 inh confirm inactive
O=C(COC(=O)c1ccc([N+](=O)[O-])s1)Nc1ncc(C(F)(F)F)cc1Cl	MCL1 BIM primary active | Bcl-xL conf inactive | MCL1 inh confirm inactive
Cc1noc(/C=C/N(C)C)c1S(=O)(=O)N1CCCC(C(=O)NC2CCCCC2)C1 (stereo unspecified)	none
O=c1[nH]c2ccccc2cc1-c1nnn(-c2ccc(F)cc2)n1	none
CC(CS(=O)(=O)c1cccc2cccnc12)N1CCCCC1 (stereo unspecified)	GLD-1 RNA inh 39.6, BCLXL inh 61.6, MCL1 BIM primary 65.0 | Bcl-xL conf 33.5 | MCL1 inh confirm 42.3
Cc1ccc(-c2csc(-c3c[nH]c4ccccc34)n2)c(C)c1	MCL1 BIM primary 89 | Bcl-xL conf inactive | MCL1 inh confirm inactive
Cc1cc2n(c1)CCn1c(C)ccc1-2	BCLXL inh 78, MCL1 BIM primary 99 (no result: E coli Lon inh, LANA DNA inh, Keap1-Nrf2 PPI) | Bcl-xL conf 92 | MCL1 inh confirm 135
O=C(Nc1ccccc1Cl)c1cc(C2CCCN(C(=O)OCCF)C2)on1 (stereo unspecified)	none (no result: LANA DNA inh, GLD-1 RNA inh, BCLXL inh, MCL1 BIM primary, Keap1-Nrf2 PPI)
Cc1nonc1CN(C)C(=O)CC1C(=O)NCCN1Cc1cccc(C(F)(F)F)c1 (stereo unspecified)	none
COc1cccc(NC(=S)NC(=O)/C=C/c2ccco2)c1	none
CCOC(=O)C1CCN(C(=O)Nc2ccc3nc(-c4ccco4)c(-c4ccco4)nc3c2)CC1	GLD-1 RNA inh 56, BCLXL inh 101, MCL1 BIM primary 143 | Bcl-xL conf 68 | MCL1 inh confirm 100
Fc1ccc(-n2nnc(-c3ccccc3Br)n2)cc1	MCL1 BIM primary active | Bcl-xL conf inactive | MCL1 inh confirm inactive
Cc1ccccc1-c1cc(C(=O)NCc2ccc(OC(F)(F)F)cc2)n(CC2CC(c3cccnc3)=NO2)n1 (stereo unspecified)	none (no result: BCLXL inh, MCL1 BIM primary)
CN(C)S(=O)(=O)c1cccc(COC(=O)Cc2c(F)cccc2Cl)c1	none
Cc1ccc(C(=O)Nn2c(C)nc3ccccc3c2=O)cc1C	none
Cc1cc(=O)oc2c3c4c(cc12)OCCN4CCC3	BCLXL inh 60, MCL1 BIM primary 64 | Bcl-xL conf 47 | MCL1 inh confirm 41
CCc1cc(=O)oc2cc(C)c(CN3CCCC3)c(O)c12	BCLXL inh 33, MCL1 BIM primary 72 | Bcl-xL conf 52 | MCL1 inh confirm 88
COC1=CC(=O)C(O)=C(CCCCCCC/C=C/CCCCCCCC2=C(O)C(=O)C=C(OC)C2=O)C1=O	BCLXL inh 45, MCL1 BIM primary 107 | Bcl-xL conf 32 | MCL1 inh confirm 81
Cc1cc(=O)oc2c(CN3CCCC3)c(O)c(Cl)cc12	none
N#Cc1c(-c2ccc(Cl)cc2)cc(-c2cccs2)nc1SCC(=O)O	BCLXL inh 49.7, MCL1 BIM primary 72.5 | Bcl-xL conf 36.8 | MCL1 inh confirm 53.0
C[C@H](CO)N1C[C@H](C)[C@H](CN(C)S(=O)(=O)c2ccc(F)cc2)OCc2cnnn2CCCC1=O	none (no result: LANA DNA inh, GLD-1 RNA inh, BCLXL inh, MCL1 BIM primary, Keap1-Nrf2 PPI)
Clc1cccc(NCc2ccccc2)n1	none
Cc1cc2c(=O)n(C)c(SCC(=O)NCC3CCCO3)nc2s1 (stereo unspecified)	none (no result: GLD-1 RNA inh, BCLXL inh, MCL1 BIM primary)
O=C(NCCCN1CCOCC1)C(=O)NCC1OCCCN1S(=O)(=O)c1cc(F)ccc1F (stereo unspecified)	none
CC(O)(c1cccnc1)c1nc(/C=C/c2ccccc2)cs1 (stereo unspecified)	none (no result: LANA DNA inh, GLD-1 RNA inh, BCLXL inh, MCL1 BIM primary, Keap1-Nrf2 PPI)
COc1ccc(-c2[nH]ncc2CNC(C)CCn2cccn2)c(F)c1 (stereo unspecified)	none
COC(=O)C1=C(C)N(C)C(=O)NC1c1cc2c(cc1[N+](=O)[O-])OCO2 (stereo unspecified)	BCLXL inh 59.5, MCL1 BIM primary 54.0 | Bcl-xL conf 43.6 | MCL1 inh confirm 40.0
O=C(/C=C/c1ccco1)NC(=S)Nc1cccc(C(=O)O)c1	BCLXL inh 37.1, MCL1 BIM primary 61.4 | Bcl-xL conf 30.8 | MCL1 inh confirm 51.9
O=C(O)c1ccc(-n2cccc2/C=C2/SC(=O)N(CC(=O)N3CCCC3)C2=O)cc1	LANA DNA inh 64, MCL1 BIM primary 55 | Bcl-xL conf inactive | MCL1 inh confirm 50
COc1cc(/C=C2\CCc3c2nc2ccccc2c3C(=O)O)cc(OC)c1OC	MCL1 BIM primary 75.9 | Bcl-xL conf inactive | MCL1 inh confirm 75.2
Cc1cccc(NC(=O)CNCC(=O)Nc2cccc(C)c2C)c1C	none
